Screens (PubChem BioAssay)
The list is not random: actives were taken first. Their share in the collection is about 3.8%.
tim10-1 inh = growth inhibitors of tim10-1 mutant yeast, primary screen, luminescence, uHTS; S. cerevisiae tim10-1 ts strain growth, BacTiter-Glo, 24 h; inhibition, % at 20 µM; 2.2% of 330,000 active;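 active = inhibition of at least 40%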;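 also: mutant grown at 25 °C; 0% = DMSO wells with yeast and 100% = wells holding no yeast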
tim23-1 inh = growth inhibitors of tim23-1 mutant yeast, primary screen, luminescence, uHTS. S. cerevisiae tim23-1 growth, BacTiter-Glo luminescence, 24 h. inhibition, % at 20 µM. 1.3% of 330,000 active. AID 463212, 2010;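 active = growth inhibition of the mutant yeast at or above 50%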;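 also: temperature-sensitive mutant grown at 25 °C; plate controls were DMSO-treated mutant yeast for no effect and medium wells lacking yeast for full effect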
TIM10 inh = growth inhibitors of isogenic TIM10 control yeast, primary screen, counter-screen for tim10-1 yeast inhibitor project, luminescence, uHTS | S. cerevisiae TIM10 strain growth, BacTiter-Glo luminescence, 24 h | inhibition, % at 10 µM | 1.4% of 330,000 active;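 active = inhibition of 40% or more at the single tested concentration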;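 also: wild-type TIM10 isogenic control strain grown at permissive 25 °C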
NLRP3 yeast inh = NALP3 inflammasome inhibitors in reconstituted yeast, primary screen, luminescence, uHTS. Yeast reconstituted NLRP3/ASC/caspase-1, beta-gal luminescence, 24 h. inhibition, % at 10 µM. 0.39% of 330,000 active. AID 2825, 2010;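 active = inhibition of 50% or more; inactive = inhibition below 50%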;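 also: plate controls were induced DMSO wells for no effect and uninduced yeast grown without galactose for full effect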
CR mimetic SO = reduction of superoxide in aged yeast, primary screen, HTS; S. cerevisiae aged cells, superoxide DHE fluorescence; active compounds read low; superoxide response (% of plate mean), % at 10 µM; 0.18% of 330,000 active;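 active = superoxide response under a set limit, about three screen SD below normal, cut at about 65% in these data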;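 also: yeast aged for seven days with compound at 30 °C before DHE staining; 100% = average MFI of all compound-treated wells on the plate with controls excluded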
CR mimetic CP = superoxide lowering in aged yeast cells, confirmation, cherry picked compounds | shares compounds with CR mimetic SO | 1% of 850 active | S. cerevisiae aging, superoxide DHE fluorescence; active compounds read low | superoxide response (% of plate), % at 10 µM;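 active = superoxide signal below 65% of the plate average of sample wells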;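 also: cells aged with compound for 7 days at 30 degrees C before staining; 100% equals mean DHE fluorescence of all compound wells on the plate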
DHE counter = DHE quenching or ROS scavenging interference in aged yeast, artefact control for yeast caloric restriction mimetic project, S. cerevisiae BY4741, flow cytometry; 850 tested, under 10 active; DHE fluorescence; active compounds read low; fluorescence response, % at 10 µM; shares compounds with CR mimetic SO;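 active = fluorescence response below 15%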;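 also: percent of the mean fluorescence averaged over all compound wells on the plate; lower means stronger quenching of DHE signal or ROS scavenging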
Numbers without * were called inactive.

O=C(N/N=C/c1ccc(Cl)cc1)c1ccc2c(c1)OCO2 was read as tim10-1 inh -6.9, tim23-1 inh 2.8, TIM10 inh -0.8, NLRP3 yeast inh 22.9 and CR mimetic SO 95.1.
For CCSc1ccccc1C(=O)N1CCCC1 the results were tim10-1 inh -0.1, tim23-1 inh 1.4, TIM10 inh 11.2, NLRP3 yeast inh 6.1 and CR mimetic SO 83.8.
`CC(C)N(Cc1nccn1C)C(=O)c1cc(COc2ccc(-n3cncn3)cc2)on1` gave tim10-1 inh 13.0, tim23-1 inh 4.9, TIM10 inh -11.1, NLRP3 yeast inh 8.3 and CR mimetic SO 109.1.
COC(=O)c1cccc2nc3c(C(C)O)cccc3nc12 (stereo unspecified) was read as tim10-1 inh 22.0, tim23-1 inh 2.3, TIM10 inh 1.9, NLRP3 yeast inh -3.0, CR mimetic SO 50.0*, CR mimetic CP 65.9 and DHE counter 113.0.
Screening Cc1ccc(C)c(NC(=O)c2ccc(S(=O)(=O)N(C)CC3CCCO3)cc2)c1 (stereo unspecified) returned tim10-1 inh 15.1, tim23-1 inh 25.5, TIM10 inh 10.1, NLRP3 yeast inh 24.9 and CR mimetic SO 87.6.
CCOC(=O)C1CCN(S(=O)(=O)c2ccc(Cl)cc2OC)CC1 was read as tim10-1 inh 17.3, tim23-1 inh 16.5, TIM10 inh 8.5, NLRP3 yeast inh 17.5 and CR mimetic SO 95.8.
`CCN1CCCc2cc(CN(CCN3CCOCC3)C(=S)Nc3ccccc3C)ccc21` gave tim10-1 inh 8.8, tim23-1 inh 23.4, TIM10 inh 24.2, NLRP3 yeast inh 10.5, CR mimetic SO 61.0*, CR mimetic CP 104.7 and DHE counter 101.1.
`COc1ccc(-n2nnnc2CNC(=O)c2ccc(S(=O)(=O)N3CCOCC3)cc2)cc1` gave tim10-1 inh 7.5, tim23-1 inh 2.7, TIM10 inh 0.2, NLRP3 yeast inh 9.0, CR mimetic SO 59.7*, CR mimetic CP 107.0 and DHE counter 114.3.
For CC1=NN(S(=O)(=O)c2ccc(Cl)cc2Cl)C(=O)c2ccccc2O1 the results were tim10-1 inh -13.5, tim23-1 inh 21.0, TIM10 inh -21.7, NLRP3 yeast inh 10.5 and CR mimetic SO 112.9.
`CCOC(=O)CSc1nc2cc(OCC)ccc2cc1C#N` gave tim10-1 inh 24.4, tim23-1 inh 37.8, TIM10 inh 8.8, NLRP3 yeast inh 1.2 and CR mimetic SO 91.4.
Screening C=C(C)[C@@H]1CC[C@]2(C(=O)O)CC[C@]3(C)C(CCC4[C@@]5(C)CC[C@H](O)C(C)(C)C5CC[C@]43C)C12 (stereo partly specified) returned tim10-1 inh 5.3, tim23-1 inh -7.2, TIM10 inh -11.3, NLRP3 yeast inh 12.2 and CR mimetic SO 82.5.
For CCC(CC)NCc1ccc2c(c1)c1ccccc1n2CC the results were tim10-1 inh 0.1, tim23-1 inh 9.2, TIM10 inh 18.1, NLRP3 yeast inh 26.2, CR mimetic SO 101.2, CR mimetic CP 107.0 and DHE counter 93.0.
Screening O=C(CCl)NNC(=O)c1c(O)c2ccccc2[nH]c1=O returned tim10-1 inh -40.1, tim23-1 inh 11.1, TIM10 inh -23.6, NLRP3 yeast inh 7.6 and CR mimetic SO 91.8.
For Cc1sc2ncnc(N3CCC(C(=O)Oc4cccc(Cl)c4Cl)CC3)c2c1C the results were tim10-1 inh 24.8, tim23-1 inh 20.1, TIM10 inh 11.0, NLRP3 yeast inh -2.6 and CR mimetic SO 101.9.
`CCN(CC)c1nc(N)c([N+](=O)[O-])c(NCCO)n1` gave tim10-1 inh -3.8, tim23-1 inh 2.2, TIM10 inh -6.2, NLRP3 yeast inh -7.0 and CR mimetic SO 98.0.
Screening Cc1ccc(OCC(=O)O/N=C(\N)c2ccccn2)cc1 returned tim10-1 inh -12.7, tim23-1 inh 15.2, TIM10 inh 23.4, NLRP3 yeast inh 44.7 and CR mimetic SO 103.1.
